Measurements taken from PubChem BioAssay (NCI).
About 79,000 compounds went through this panel and 15% of them were active in at least one assay; those are over-represented in the sample as a whole. Activity calls are given as the source filed them. No stated cut-off is given here; in the data, active means growth inhibition above about 70%; inactive means the rest.

What was measured:
[1] = NCI Yeast Anticancer Drug Screen. Data for the rad50 strain (AID 155);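 further: 0% = growth of vehicle-only cultures of the same strain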; conditions: S. cerevisiae rad50 strain growth inhibition, hits give high values; at 50.0 µM unless noted
Summary of the method: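 Yeast carrying a defined DNA repair defect were exposed to test compounds, and growth was compared with vehicle-treated controls to give percent inhibition.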

[2] = NCI Yeast Anticancer Drug Screen. Data for the mec2-1 strain (AID 157); conditions: S. cerevisiae mec2-1 strain, hits give high values; at 50.0 µM unless noted
Summary of the method: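 Mutant yeast (mec2-1) grown with compound; growth inhibition relative to vehicle control reported.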

[3] = NCI Yeast Anticancer Drug Screen. Data for the sgs1 mgt1 strain (AID 161);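 further: 0% = growth of cultures given vehicle only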; conditions: S. cerevisiae sgs1 mgt1 strain, hits give high values; at 50.0 µM unless noted
Summary of the method: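 This yeast growth screen uses a strain with defined DNA-repair lesions; compound-treated growth is compared with vehicle-treated growth.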

[4] = NCI Yeast Anticancer Drug Screen. Data for the cln2 rad14 strain (AID 165);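 further: 0% = growth equal to vehicle treated cultures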; conditions: S. cerevisiae cln2 rad14 strain, hits give high values; at 50.0 µM unless noted
Summary of the method: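 Readout is yeast growth inhibition versus vehicle-treated controls, using a strain with cln2 and rad14 alterations exposed to compound.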

[5] = NCI Yeast Anticancer Drug Screen. Data for the bub3 strain (AID 167); conditions: S. cerevisiae bub3 mutant strain, hits give high values; at 50.0 µM unless noted
Summary of the method: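 Compounds were applied to a genetically altered yeast strain carrying a cell-cycle control defect. Growth inhibition was scored against vehicle-treated controls.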

[6] = NCI Yeast Anticancer Drug Screen. Data for the mlh1 rad18 strain (AID 175); conditions: S. cerevisiae mlh1 rad18 strain growth inhibition, hits give high values; at 50.0 µM unless noted
Summary of the method: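 Genetically defined yeast (DNA repair-deficient) exposed to compounds; growth inhibition determined relative to vehicle.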

Measured: growth inhibition

O=C1OC(Oc2ccccc2)c2cc3c(cc21)OCO3 (stereo unspecified)
inactive: [1] 20.4% | [2] -6.05% | [3] 21.3% | [4] 20.6% | [5] 17.9% | [6] 29.5%

C1C2OC2CC2OC12 (stereo unspecified)
inactive: [1] -13.4% | [2] -9.35% | [3] -1.2% | [4] 55.8% | [5] -1.05% | [6] -4.25%

Cn1c2ccc3cc2c(=S)c2cc(ccc21)OCCOCCOCCOCCOCCO3
inactive: [1] 32.1% | [2] -16% | [3] 0.65% | [4] -17% | [5] -13.3% | [6] 9.85%

OC/C(Br)=C(\Br)CO
inactive: [1] -34.3% | [2] -54.4% | [3] -39.6% | [4] -9.25% | [5] -28.6% | [6] -35.5%

CC1=C(N2CCOCC2)C(N2CCOCC2)C(C)C1=O (stereo unspecified)
inactive: [1] 16.8% | [2] -5.25% | [3] -4.8% | [4] 13.7% | [5] 9.1% | [6] 3%

CC1(C)SCc2nc3ccccc3n21
inactive: [1] -9.75% | [2] -34.9% | [3] 12.2% | [4] 21.9% | [5] 19.1% | [6] 6.3%

O=c1oc(-c2ccccc2CCl)nc2ccccc12
inactive: [1] 0.95% | [2] -17.1% | [3] 15.8% | [4] 15.3% | [5] -13.8% | [6] -5.9%

COc1cccc(NC(=O)NCCCl)c1OC
inactive: [1] -1.2% | [2] 11.8% | [3] 11.6% | [4] 41% | [5] -3.8% | [6] 22.4%

CC1CCC(OC(=O)CCC2CCCCC2)CC1 (stereo unspecified)
inactive: [1] -1.6% | [2] -12.1% | [3] 4.35% | [4] -34.2% | [5] -12.4% | [6] -18.3%

Cc1ccc(S(=O)(=O)N/N=C(\c2nc3ccc(Cl)cc3[nH]c2=O)C(O)c2cccc([N+](=O)[O-])c2)cc1 (stereo unspecified)
inactive: [1] -1.5% | [2] -24% | [3] -9.35% | [4] 11.7% | [5] -22.6% | [6] -0.5%

CCOC(=O)O/C(=C\c1ccc(OC)cc1)c1c(OC(=O)OCC)n(C(=O)OCC)c2ccccc12
inactive: [1] -13.1% | [2] -4.3% | [3] 7% | [4] 9.95% | [5] 12.7% | [6] 4.05%

COc1cc2c(cc1OC)C(C(N)=O)NCC2 (stereo unspecified)
inactive: [1] 10.2% | [2] -35.8% | [3] 25.6% | [4] 12.2% | [5] -7% | [6] 17.6%

COC(=O)C1=CN(CCc2ccc(O)cc2)C(=O)C2C1CC(O)C2C (stereo unspecified)
inactive: [1] 5.6% | [2] -6.2% | [3] 1.2% | [4] -2.2% | [5] -4.55% | [6] -10.2%

CC1CN(CCO)CCN1Cc1ccccc1 (stereo unspecified)
inactive: [1] -12.6% | [2] -12.3% | [3] -16.6% | [4] -5.1% | [5] -12.6% | [6] -5.8%

C/C=C/C(=O)Nc1cccc(OC(=O)NC(C)(C)C)c1
inactive: [1] 9.2% | [2] 13.1% | [3] 3.55% | [4] -2% | [5] 18% | [6] 1.65%

[O-][N+](=Nc1ccc2c(c1)Cc1ccccc1-2)c1ccc2c(c1)Cc1ccccc1-2
inactive: [1] 25.7% | [2] -20.2% | [3] 25.1% | [4] -19.1% | [5] 0.35% | [6] -7%

CC(C)(C)N=NNc1cn(C2OC(CO)C(O)C2O)c(=O)[nH]c1=O (stereo unspecified)
inactive: [1] -16.3% | [2] -17.6% | [3] -16.9% | [4] 9.5% | [5] -6.2% | [6] -15.7%

COC(=O)c1ccccc1OC
inactive: [1] 20.1% | [2] 15.8% | [3] -2.2% | [4] 6.75% | [5] -2.05% | [6] 3.1%

CC(O)C(O)CC(/C=N/NC(=O)c1ccccc1)=N/NC(=O)c1ccccc1 (stereo unspecified)
inactive: [1] 3.55% | [2] 4.25% | [3] -14.6% | [4] -7.55% | [5] -0.75% | [6] 2.8%

O=[N+]([O-])c1ccc(NN=C2CCCCC2)c([N+](=O)[O-])c1
inactive: [1] 9.1% | [2] -18.2% | [3] 1.8% | [4] -39.6% | [5] 2.7% | [6] 30.6%

O=C(N=C(Oc1ccccc1)Oc1ccccc1)N=C(Oc1ccccc1)Oc1ccccc1
inactive: [1] 19.9% | [2] 9.15% | [3] 8.4% | [4] 20.3% | [5] 9.15% | [6] 36%

O=C(Cc1csc2ccccc12)NCC1CC1
inactive: [1] -17.4% | [2] -19.1% | [3] -0.45% | [4] 2.45% | [5] 11% | [6] -3.55%

COc1ccc(COC(=O)Nc2ccccc2F)c(OC)c1OC
inactive: [1] 3.15% | [2] -9.55% | [3] 30.7% | [4] -3.55% | [5] 26.6% | [6] 16.7%

CCCOCC[N+](C)(C)C
inactive: [1] 1.65% | [2] -21.9% | [3] 8.65% | [4] -34.5% | [5] -8.9% | [6] -8.9%

CCOC(=O)c1oc2cc(O)ccc2c(=O)c1-c1ccc(OC)c(OC)c1
inactive: [1] 5.95% | [2] -1.7% | [3] 16.3% | [4] 3.45% | [5] 4.65% | [6] 11.8%

COC(=O)C1Cc2c([nH]c3ccccc23)C=N1 (stereo unspecified)
inactive: [1] 65.3% | [2] 31.2% | [3] 55% | [4] 45.5% | [5] 14.8% | [6] 62.6%

Cc1c(C(=O)C/C(=N/NC(=O)C[n+]2ccccc2)C(=O)Nc2ccccc2)[n+](=O)c2ccccc2n1O
inactive: [1] -37.5% | [2] 0.2% | [3] -40.7% | [4] -0.7% | [5] -15.2% | [6] -31.4%

Cc1ccc(Nc2cc(C(=O)O)c(Nc3ccc(C)cc3)cc2C(=O)O)cc1
inactive: [1] 0.7% | [2] -10.6% | [3] 12.3% | [4] 33.4% | [5] 7.85% | [6] 6.9%

O=C1OCC=C1Sc1ccccc1
inactive: [1] -1.7% | [2] -8.05% | [3] -13.4% | [4] -7.7% | [5] -2.4% | [6] -8.8%

Cn1c(=O)c(C(=O)Nc2nc(C34CC5CC(CC(C5)C3)C4)cs2)c(O)c2ccccc21
inactive: [1] -27.8% | [2] -28.6% | [3] -5.7% | [4] 11.1% | [5] -10% | [6] -30.6%

NNC(=S)N/N=C/c1ccc([N+](=O)[O-])s1
inactive: [1] 9.2% | [2] -2.4% | [3] 24.1% | [4] -47.4% | [5] -19.8% | [6] 6.35%

O=[N+]([O-])c1ccc(/C=C(/c2ccc([N+](=O)[O-])o2)S(=O)(=O)c2ccccc2)cc1
active: [3] 76.8%
inactive: [1] 64.8% | [2] 13.8% | [4] 43% | [5] -1.25% | [6] 60.5%

Nc1nc2ncn(CCO)c2c(=O)[nH]1
inactive: [1] 9.4% | [2] 1.95% | [3] 2.8% | [4] -0.65% | [5] 3.35% | [6] 16.4%

CC(=O)NCCc1c[nH]c2ccc(Cl)cc12
inactive: [1] -33.5% | [2] 21.4% | [3] -27.4% | [4] -11.6% | [5] 26.8% | [6] -10.1%

Nc1ccc(S(=O)(=O)CCCl)cc1
inactive: [1] 8.7% | [2] 0.95% | [3] 18.5% | [4] 22.2% | [5] 13.7% | [6] 11.6%

CC(C)(O)CCO
inactive: [1] -38.4% | [2] -40.4% | [3] -17.4% | [4] -10.7% | [5] -25.9% | [6] -33.1%

O=P1(NC23CC4CC(CC(C4)C2)C3)OC(CCl)=NC1c1ccc(C2N=C(CCl)OP2(=O)NC23CC4CC(CC(C4)C2)C3)cc1 (stereo unspecified)
inactive: [1] -56.6% | [2] -32.7% | [3] -34.3% | [4] -12.8% | [5] -35.1% | [6] -57.2%

O=C1CSC(c2ccccc2Cl)N1c1n[nH]c(=S)s1 (stereo unspecified)
inactive: [1] -13.8% | [2] -17.6% | [3] -9.5% | [4] -55% | [5] -23.6% | [6] 1%

Cc1ccc2c(c1)P(=O)(O)c1cc(C)ccc1S2
inactive: [1] -12.4% | [2] -16.6% | [3] 14.4% | [4] 22.4% | [5] -4.05% | [6] 19.7%

Cc1no[n+]([O-])c1/C=N/NS(=O)(=O)c1ccccc1
inactive: [1] 2.25% | [2] -17.6% | [3] -12.9% | [4] -6.05% | [5] -2.7% | [6] -23.1%

COc1ccc(C(C)c2cc(N=NC(N)=O)c(OC)cc2O)cc1 (stereo unspecified)
inactive: [1] -2.7% | [2] -3.6% | [3] -4.1% | [4] -4.25% | [5] 16.9% | [6] 12.7%
